Test results: PubChem BioAssay AID489012 (National Center for Advancing Translational Sciences (NCATS), 2010)
Records with an inconclusive call do not appear. Where a call stands in place of a potency, no number is given. The source made the active and inactive calls. The call rests on the fitted dose curve; in most records, active means well fitted activation curve with a large enough effect; inconclusive means small, poorly fitted or top-dose-only effect; inactive means no such curve, though single readings can be large or run the other way.

Target: Relaxin receptor 1 (Homo sapiens) (UniProt Q9HBX9)
Assay: qHTS Assay for Agonists of the Relaxin Receptor RXFP1: RXFP1 Hit Validation; further: nearly all actives have a fitted effect of over 65% in size;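 on activation: cAMP rise lowers the TR-FRET signal in lysed cells with PDE4 inhibitor present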
From the text: NIH Chemical Genomics Center [NCGC] NIH Molecular Libraries Probe Production Centers Network [MLPCN] MLPCN Grant: R03 MH085705-01A1 Assay Submitter (PI): Alexander Agoulnik NCGC Assay Overview: The relaxin hormone is involved in the variety of biological functions in normal tissues and diseases. The role of relaxin is well-established in female reproduction and parturition, mammary gland and endometrial development, maintenance of myometrial quiescence during pregnancy. Relaxin signaling through its G protein-coupled receptor (GPCR) RXFP1 results in ECM remodeling through regulation of collagen deposition, cell invasiveness, proliferation and overall tissue homeostasis. […] Recombinant human relaxin (rhRlx) is currently being tested in clinical trials as a protective agent in congestive heart failure, in treating severe preeclampsia, and as an anti-fibrotic agent in systemic sclerosis. Upon relaxin binding RXFP1 activation leads to the activation of adenylate cyclase (AC) via Gs. cAMP will activate PKA, which phosphorylates many signaling proteins. Thus, detection of cAMP increase is an easy and reliable indication of relaxin receptor activation. To screen for agonists of the relaxin receptor, a HEK293T cell line stably transfected with RXFP1 was used. RXFP1 activation was assayed by changes in cAMP levels as detected with a time-resolved fluorescence energy transfer (TR-FRET) cAMP detection kit.
NCGC Assay Protocol Summary: This is a cell-based assay for cAMP second messenger response to screen for agonists of the RXFP1 receptor. The assay was conducted in the presence of a PDE4 inhibitor (Ro 20174). The cells were lysed and the cAMP levels were measured with a TR-FRET cAMP kit. Presence of cAMP in the cell lysate disrupts binding between the cryptate-labeled anti-cAMP and d2-labeled cAMP pair, leading to a decrease in the TR-FRET signal. Data were normalized to the controls for basal activity (buffer only) and 100% activity (29 nM porcine relaxin). The EC50 values were determined from concentration-response data modeled with the standard Hill equation 1536-well assay protocol for the HEK293 RXFP1 cAMP assay: (1) Add 3 ul HEK293 RXFP1 cell culture. 2000 cells/well in DMEM/F12, 10% FBS, 1x Pen/Strep (dispensed offline with MultiDrop Combi). (2) Incubate 16-24 hr at 37C, 5% CO2. (3) Add 1 ul 400uM Ro20174 in DPBS, 0.05% BSA, 0.005% Tween 20. (3) Add 23 nl compounds in DMSO solution. Final concentration was 0.5 - 58 uM. (4) Incubate 30 min at 37C, 5% CO2. (5) Add 1 ul cAMP-d2 in lysis buffer (HTRF cAMP HiRange kit, CisBio). (6) Add 1 ul anti-cAMP antibody-cryptate in lysis buffer (HTRF cAMP HiRange kit, CisBio). (7) Incubate 30 min at room temperature. […]
Potency means the concentration at half of the fitted maximal effect.

Relaxin receptor 1 (Homo sapiens), sequence (Q9HBX9 whole entry, looked up): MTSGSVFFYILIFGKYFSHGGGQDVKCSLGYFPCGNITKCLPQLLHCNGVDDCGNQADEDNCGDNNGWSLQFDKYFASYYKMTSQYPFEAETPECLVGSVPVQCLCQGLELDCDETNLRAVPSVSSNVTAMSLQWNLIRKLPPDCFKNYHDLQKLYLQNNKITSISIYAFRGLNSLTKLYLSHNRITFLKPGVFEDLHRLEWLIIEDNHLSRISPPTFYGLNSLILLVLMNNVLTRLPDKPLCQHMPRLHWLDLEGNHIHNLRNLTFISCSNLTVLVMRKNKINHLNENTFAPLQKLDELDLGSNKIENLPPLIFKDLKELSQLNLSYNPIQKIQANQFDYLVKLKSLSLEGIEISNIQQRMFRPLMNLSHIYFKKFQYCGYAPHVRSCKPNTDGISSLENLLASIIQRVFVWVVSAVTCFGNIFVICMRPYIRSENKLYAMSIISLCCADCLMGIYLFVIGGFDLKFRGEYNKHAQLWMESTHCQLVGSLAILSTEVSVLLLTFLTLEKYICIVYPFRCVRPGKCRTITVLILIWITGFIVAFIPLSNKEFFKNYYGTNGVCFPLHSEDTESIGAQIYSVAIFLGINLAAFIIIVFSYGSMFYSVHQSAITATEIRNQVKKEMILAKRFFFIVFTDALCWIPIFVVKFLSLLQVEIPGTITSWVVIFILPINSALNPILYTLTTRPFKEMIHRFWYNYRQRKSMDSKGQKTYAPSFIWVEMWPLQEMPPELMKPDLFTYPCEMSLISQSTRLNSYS

Compound: Nc1ncc2[nH]cnc2n1
- Potency: 13.8 µM (active)

Compound: O=C(O)c1sc2cc(Cl)ccc2c1Cl
- Potency: inactive

Compound: CCC(Oc1cc(Cl)ccc1Cl)C(=O)N1CCC2(CC1)OCCO2 (centres undefined)
- Potency: inactive

Compound: CCNC(=O)[C@H]1O[C@@H](n2cnc3c(N)ncnc32)[C@H](O)[C@@H]1O
- Potency: 0.308 µM (active)
